According to ChEMBL document CHEMBL4513216, “Probing the Open Global Health Chemical Diversity Library for Multistage-Active Starting Points for Next-Generation Antimalarials” (ACS Infect Dis, 2020):
In all, about 68,000 compounds went through this assay and about 2,700 (4%) showed an effect of 50% or more. The entries come from a sample that favours strong results as a whole.

system: Plasmodium berghei; assay: Screen against P. berghei liver stage (PbLuc), transformed with Luciferase, at 2uM; format: functional, HepG2; conditions: tested at 2 uM

Compound	INHIBITION
Cc1cc(C2CCC2)nc(NCCC23CCCN2CCC3)n1	-44.93%
Cn1ccc(C(=O)NCc2ccc(N3CCCC3)nc2)cc1=O	9.3%
CC(C)N(CCNC(=O)N1CCCC(N(C)C)C1)C1CC1 (configuration not stated)	73.01%
c1ncn(Cc2nnc(C3CCN(CC4CC4)CC3)n2C2CC2)n1	30.96%
CCOCC(=O)N1CCC(c2nccn2CC2CC2)CC1	-1.32%
CC(c1nc(C2CC2)no1)N1CCc2c(ncn2C2CC2)C1 (configuration not stated)	-40.15%
NCCc1cccc(CN2CCN(c3ccccc3)C(=O)C2)c1	22.72%
O=C(C1CCCO1)N1CCC2(CC1)COCCN(Cc1ccncc1)C2 (configuration not stated)	-66.98%
NCc1n[nH]c(=O)n1-c1ccccc1Oc1ccccc1	28.73%
Cn1nccc1C(=O)N1CCC(n2cc(-c3ccsc3)nn2)CC1	15.68%
Cc1cccc(C2(CNC(=O)CO)CCCC2)c1	35.23%
CC(C)N(C)[C@@H]1CCN(c2ncccn2)[C@H]1Cc1ccncc1	11.9%
CCC(NC1CCCC1)c1ccc(S(C)(=O)=O)cc1 (configuration not stated)	58.65%
Fc1ccccc1-c1nnn(CCCc2nn[nH]n2)n1	-1.29%
Cc1cc(C)c2c(c1)NC(=O)C2CC(=O)O (configuration not stated)	33.22%
COCCN1C[C@@H]2CN(Cc3cccc(C)n3)C[C@@H]2C1=O	39.92%
Cc1cc(C(F)(F)F)nn1C(C)C(=O)NN1CCN(C)CC1 (configuration not stated)	32.88%
CO[C@H]1CCN(Cc2ccccn2)[C@@H]2CN(Cc3ccco3)C[C@H]12	23.7%
CN(C(=O)c1cccnc1)C1CCCN(CCc2ccccc2)C1 (configuration not stated)	52.08%
CC(=O)N1CCCCCC1C1CCN(Cc2nnc(C(C)(C)C)o2)CC1 (configuration not stated)	30.82%
O=C(O)CSc1nnc(-c2cn[nH]c2)n1-c1ccccc1Cl	37.77%
Cc1cc2nc(C(C)C)cc(N(C)CC3CCN(C(C)C)C3)n2n1 (configuration not stated)	5.93%
Cc1nc(C(=O)N2CCN(C(C)c3ccccc3F)CC2)cs1 (configuration not stated)	19.06%
CC(C)N1CCO[C@@H]2CN(C(=O)Cc3cccs3)CC[C@@H]2C1	-7.26%

Compound	INHIBITION
CCC(C)N(CCOC)Cc1nc2c(cnn2C)c(=O)[nH]1 (configuration not stated)	29.19%
Cc1ccc(OCC2CCCN(Cc3ccc(CO)o3)C2)cc1 (configuration not stated)	69.67%
CCN1CCN(C(=O)c2nc(C)n(-c3ccccc3Cl)n2)CC1	-18.67%
CC(c1cn2ncsc2n1)n1cc2[nH]cccc-2c1=O (configuration not stated)	30.09%
Fc1cccc(-c2nnn3c2COCC(CNCc2nccs2)C3)c1 (configuration not stated)	3.18%
CC(Cn1cccn1)NCC(=O)NCCc1cccs1 (configuration not stated)	66.99%
CC(NCC1CCN(CCO)CC1)c1ccc(Cl)cc1 (configuration not stated)	56.49%
Cc1ccccc1C(NC(=O)CCCS(C)(=O)=O)C(C)(C)C (configuration not stated)	33.22%
O=C(c1ccnc(-n2cnnc2)c1)N1CCCC2(CCNC2)C1 (configuration not stated)	7.67%
Cc1cc(C(=O)NCc2cccnc2OC(C)C)no1	51.19%
CC(=O)Nc1cccc(OCCNC(=O)N(C)Cc2ccncc2)c1	-44.49%
Cc1cc(CN(C)C2CCCN(Cc3noc(C)n3)C2)no1 (configuration not stated)	80.46%
COC(=O)c1cccc2nc([C@H]3CCN(CC(C)C)C3)oc12	53.46%
c1csc(-c2nc(CN3CCOC(Cn4cccn4)C3)co2)c1 (configuration not stated)	-25.44%
COc1cccc(C(=O)N2CCC3(CCC(=O)N(C(C)C)C3)CC2)c1C	63.37%
CCS(=O)(=O)c1ncc(CN(C)Cc2ccccc2Cl)n1CCOC	-5.13%
COc1cccc(C2c3c(n[nH]c3C)N=C3COC(=O)C32)c1OC (configuration not stated)	-35.07%
COc1cccc2[nH]cc(CCNC(=O)N3CCCC3CO)c12 (configuration not stated)	1.41%
CNC(=O)C(C)NC(=O)c1cc(COc2ccc(OC)cc2Cl)[nH]n1 (configuration not stated)	55.36%
COc1ccc(N2CCC(N(C)C(=O)C(C)SC)CC2)cc1 (configuration not stated)	27.5%
CCOCCN1CCN(C=C2NN=C(c3occc3C)O2)CC1CC (configuration not stated)	24.82%
CCCS(=O)(=O)N1CCOC2(CCCN(c3ccccn3)C2)C1 (configuration not stated)	2.39%
c1cnn(C2CN(Cc3nc(-c4ccsc4)no3)C2)c1	-5.2%
CN(C)Cc1cccc(C(=O)N2CCCC(n3cncn3)C2)c1 (configuration not stated)	21.39%

Compound	INHIBITION
Cc1cc(C2CCCN2C(=O)CN2CCc3ccccc32)on1 (configuration not stated)	18.37%
O=C(N1CCCC1)N1CCC2(CC1)C(=O)N(CC1CC1)c1ccccc12	31.5%
COc1ccc(-n2ncc(C(C)NC3CCSCC3)c2C)cc1 (configuration not stated)	-62.99%
Cc1ccc(CN2CC[C@H]3CO[C@H](CN4CCN(C)CC4)[C@H]3C2)o1	16.78%
COc1ccccc1CN1CC[C@H]2C[C@@H](C(=O)N3CCCC3)O[C@H]2C1	52.4%
Cn1cccc1C(=O)N[C@H]1CN(Cc2ccoc2)[C@@H]2CCCO[C@H]12	56.76%
CCN1CCN(C2CCN(Cc3noc(C4CC4)n3)CC2)C1=O	24.65%
O=C(COc1ccc2cccnc2c1)N1CCN[C@H]2CS(=O)(=O)C[C@H]21	-7.4%
O=C(c1cccc(NCCO)c1)N1CCOCC1	10.74%
c1cnc(N2CCO[C@H]3CN(CC4CCC4)C[C@H]32)cn1	15.88%
COCC(=O)N1C[C@H]2CNC[C@@]2(C(=O)NCc2nc(C)cc(C)n2)C1	67.44%
O=C(NC1CC1)c1cnc(-c2noc3cc(N4CCCCC4)ccc23)s1	18.11%
COc1ccccc1-c1cc(C(F)(F)F)c2c(C)nn(CC(=O)O)c2n1	31.51%
CS(=O)(=O)N1CCCC1c1cccc(Nc2nccs2)n1 (configuration not stated)	69.91%
Cc1nc(CN(C)C2CCN(Cc3nc4ccccc4n3C)C2)no1 (configuration not stated)	-2.87%
O=C1Nc2ccccc2CNC12CCN(CC1CCNC1)CC2 (configuration not stated)	21.69%
CN(C)[C@H]1CCCCN(C(=O)c2cccc(-c3cccc(F)c3)c2)C1	36.79%
Cc1cc(C2CCCN2Cc2cccc(C(=O)Nc3nccs3)c2)no1 (configuration not stated)	2.7%
Cc1ccc(-c2cnn(CC(=O)NC(C)C)c2)cc1	72.31%
NC(=O)N1CCc2ncc(CNC(=O)CC3CC3)n2CC1	25.08%
CN1CCN(S(=O)(=O)c2cncc(F)c2)c2ccccc2C1	52.73%
CCc1noc(C)c1C(=O)N1C[C@H](NS(C)(=O)=O)[C@@H](C2CC2)C1	5.47%
Cc1cc(C)c(CNC(=O)NCCCNc2ccccn2)c(=O)[nH]1	34.65%
CCN1CC2(CC1=O)CN(Cc1ccco1)CCN(C(=O)C(C)C)C2 (configuration not stated)	-47.39%
